Measured values: ChEMBL document CHEMBL4513216, “Probing the Open Global Health Chemical Diversity Library for Multistage-Active Starting Points for Next-Generation Antimalarials” (ACS Infect Dis, 2020)
Out of some 69,000 compounds screened, about 8,600 (12%) showed an effect of 50% or more. Many of the other results were omitted from the sample, so strong results are more common in it than they were.

Each molecule was assayed on Plasmodium berghei (assay: Screen against P. berghei liver stage (PbLuc), transformed with Luciferase, at 10uM). Details: tested at 10 uM.
Assay type: functional, HepG2

Structure (SMILES) | INHIBITION
Cc1cccn2c(CC(=O)N3CCC(CCn4cccn4)CC3)cnc12 | 71.3%
Cc1ccc(C(=O)NS(C)(=O)=O)cc1-n1cccc1 | 5.23%
Cn1cc(-c2cc(-c3cnn(C)c3)n(CC(=O)NC3CC3)n2)cn1 | 44.3%
O=C1CCCC2=C1C(c1ccco1)C1C(=O)NN=C1N2 (stereo not drawn) | 36.3%
Cc1nc(C)c(CNCC2CCCn3ccnc32)s1 (stereo not drawn) | 28.7%
CCN1CCCC(O)(c2nc(C)c(CCOc3ccccc3F)s2)CC1 (stereo not drawn) | 7.52%
CC(C1CCN(Cc2ccc(N(C)C)nc2)CC1)N1CCOCC1 (stereo not drawn) | 36.2%
CN(Cc1cnc2ccccc2c1)C(=O)C(c1ccccc1F)N(C)C (stereo not drawn) | 4.64%
O=C(NCC(O)c1ccccc1)Nc1cccs1 (stereo not drawn) | -39.3%
CCc1nc(C2CCCN2C(=O)c2csc(NC(C)=O)n2)no1 (stereo not drawn) | -17%
O=c1ccc2c([nH]1)CCC(NS(=O)(=O)C1CC1)C2 (stereo not drawn) | 32.5%
COCc1ncn2c1CN(C(=O)c1ccc[nH]1)CC2 | -20.1%
CC(NC(=O)c1cccc[n+]1[O-])c1ccc2c(c1)CCC(=O)N2 (stereo not drawn) | 62.6%
O[C@@H]1CN(Cc2ccc(F)c(F)c2)CC[C@H]1NCc1ccccn1 | 46.7%
Clc1cccc(CNc2cnn(CCN3CCCCC3)c2)c1 | 21.2%
COC1CC2(CCN(Cc3ccc4c(c3)OCO4)CC2)C1 | 37.4%
CCc1nc(N)nc(N(C)Cc2nncn2CCOC)c1C | 73.5%
COc1cc(CNCc2ccnc(N3CCCCC3)c2)cc(OC)c1 | 80.9%
Cc1cc(C)n(CCNCc2cc(-c3ccccc3)c[nH]c2=O)n1 | 7.43%
CCOCC1CN(C(=O)c2ccncn2)Cc2cnn(C)c21 (stereo not drawn) | 1.48%
CC(C)NC(=O)C1CCc2nnc(C(C)(C)C)n21 (stereo not drawn) | -15.5%
CCN(CC)CCNC(=O)CCc1c(C)nn(-c2ccccc2Br)c1C | 6.55%
CC(C)Nc1ncnc2c1CCN(C(=O)c1ccccc1F)CC2 | 32.2%

Structure (SMILES) | INHIBITION
Cc1csc(N2CCCN(C(=O)c3c(C)noc3C)CC2)n1 | -19.6%
COc1cccc(OCC(=O)N(C)c2cccnc2N(C)C)c1 | 33.1%
O=C(c1ccncc1)N1CCC(Cc2cnc3[nH]ccc3c2)CC1 | 33.7%
Cc1noc(C)c1CN1CCCCC1CCc1ccc(O)cc1 (stereo not drawn) | 12.6%
CC(=O)N1CCO[C@@H]2CN(Cc3cccc(Cl)c3)C[C@@H]2C1 | 39.4%
O=C(c1ccccc1F)N1CCCC1Cn1c(=O)oc2ccccc21 (stereo not drawn) | -1.4%
Cc1cnc(CN(Cc2ccc(C#N)cc2F)C2CCN(C)C2)o1 (stereo not drawn) | -40.7%
CS(=O)(=O)c1ccccc1C(=O)NCC1Cc2ccccc2O1 (stereo not drawn) | -9.76%
Cc1noc(C)c1CN1CCc2ncc(Cn3cccn3)n2CC1 | 26%
Cc1ccc(NCCNC(=O)C2Cc3cc(C)c(C)cc3O2)nn1 (stereo not drawn) | 55%
CN(Cc1nnc(C2CC2)o1)C1CCCN(c2cccnn2)C1 (stereo not drawn) | -9.76%
O=C(NCCc1c[nH]cn1)c1ccc2c(c1)C(=O)N(C1CCCC1)C2=O | 36.6%
COc1ccc(CN2CC(O)CN(C(=O)CC(C)C)CC2=O)cc1 (stereo not drawn) | 19.2%
COCCCNC(=O)c1cc(-c2cnc(N3CCOCC3)nc2)cn1C | 38.1%
COc1ccccc1CCN1CCCC(CN(C)Cc2cc(C)n[nH]2)C1 (stereo not drawn) | 36.8%
O=C(O)[C@@H]1CN(C2CCOCC2)C[C@H]1C1CC1 | 25.1%
COC(=O)C1CCCN1C(=O)c1ccc(-n2nc(C)cc2C)cc1 (stereo not drawn) | -16.8%
CCn1nc(C)c(CN(CCCN(C)C)Cc2ccccn2)c1C | -37.4%
CC(NC(=O)COCC(F)(F)F)c1nnc2n1CCCCC2 (stereo not drawn) | -27.8%
Cn1cc(C[C@H]2[C@H](O)CCN2C(=O)c2ccsc2)cn1 | 60.2%
COCC(=O)N1CCC(c2nc3ccc(-c4ccncc4)cn3n2)CC1 | 53.4%
COc1ccc(C2CCCN2C(=O)NCCCn2cccn2)cc1 (stereo not drawn) | 56%
O=C(CC1CC1)N1CCC2(CCCN(CCOc3ccccc3)C2)C1 (stereo not drawn) | 27.2%

Structure (SMILES) | INHIBITION
Cc1cccc(N2CCN(CCC(=O)NCc3nnc[nH]3)CC2)c1 | -10.6%
Cn1cnc2c(N3CCOCC3)nc(C3CCNCC3)cc21 | -76.7%
CCn1cc(CN2CCc3nc(-c4ccccn4)nc(O)c3C2)cn1 | 1.5%
Cc1ccc(S(=O)(=O)Nc2ccc(=O)n(C)c2)cc1 | 46.5%
COc1cccc(CNC(=O)N2CCN3CCNC(=O)C3C2)c1 (stereo not drawn) | 15.2%
O=S(=O)(c1cc2ccccc2o1)N1CCCC1 | 59.4%
O=C(CCc1nccs1)N1CCN(c2ccc(Cl)cn2)CC1 | 35.3%
COc1cc(C)nc(N2CCN(C(=O)CSC)CC2)n1 | -64.85%
Cc1nc(CCCNC(=O)c2c(F)cccc2Br)n[nH]1 | 39.6%
c1cc(C2CCN(c3ncnc4c3CCNCC4)CC2)ccn1 | 33.9%
COc1ccc(-c2nc(C#N)c(N(C)C)o2)cc1S(=O)(=O)N1CCCC1 | -35.5%
Cc1nc(C2CCCCN2C(=O)c2ccccc2)ncc1C(=O)N(C)C (stereo not drawn) | 28.4%
CN(C)Cc1noc2c1CN(Cc1ccsc1)CC2 | 15.7%
Cc1nc(C2CCN(C(=O)c3cc(C4CC4)[nH]n3)CC2)no1 | 11.9%
N#Cc1cccc(C(=O)N2CCCC(O)(CO)CC2)c1 (stereo not drawn) | 66.9%
Cc1ncccc1Oc1nccnc1C1CCN(S(C)(=O)=O)CC1 | 32.3%
c1cc(CO[C@@H]2CC[C@H]3[C@H]2OCCN3Cc2ccoc2)ccn1 | 55.7%
CCC[C@H]1CN(Cc2ccc(N(C)C)nc2)C[C@@H]1NS(=O)(=O)CC | 46.6%
CC/N=c1\nc(NCC)nc2n1C(O)(Nc1cccc(Cl)c1Cl)CS2 (stereo not drawn) | 28.6%
COc1cc(N2C[C@@H]3COC[C@@H](Cc4nnc(C)o4)[C@@H]3C2)ncn1 | 50.3%
Cn1cccc1C(=O)N1CCCC(Cn2cc(CO)nn2)C1 (stereo not drawn) | -2.39%
COc1cccc2c1OCC(C(=O)N(C)CCCc1cnn(C)c1)C2 (stereo not drawn) | 40.9%
Cc1cnn(CC2CN(CC(=O)Nc3cc(C)no3)CCO2)c1 (stereo not drawn) | -103.725%

Structure (SMILES) | INHIBITION
O=C(NCCc1c[nH]c2ccccc12)C1CCC(Cn2cnnn2)CC1 (stereo not drawn) | -65.9%
COc1ccc(CN2C[C@@H]3OCCN(CC4CCCO4)[C@@H]3C2)cc1 (stereo partly drawn) | 27.9%
Cc1nc(COC[C@@H]2CCC[C@@]23CN(C)CCO3)cs1 | 48.6%
O=C(NCCCN1CCCC1=O)c1ccc(-n2ccc3ccccc32)s1 | -45.5%
COCCCNC(=O)Cc1cc(-c2ccc(Cl)cc2)on1 | 53.7%
Cc1cnc(CN(Cc2ccc(Cl)s2)C2CCN(C)C2)o1 (stereo not drawn) | 51.2%
COc1ccc(-c2nc(C3CCNCC3)cc3c2ncn3C)cc1 | 53%
Cc1nccn1[C@@H]1CC[C@@H](NC(=O)CCOc2ccccc2)[C@H]1O | 21.7%
CCOC[C@H]1CC[C@H]2[C@H](CCN2C(=O)c2ccncc2F)O1 | 41.4%
CC1CCCN(S(=O)(=O)NCc2ccccc2Cn2cncn2)C1 (stereo not drawn) | 37.4%
Cn1ccnc1CCNS(=O)(=O)c1cccnc1 | 38.6%
CC(=O)Nc1nc(C2CN(C(=O)C3CCC3)C2)cs1 | 37.6%
CC(C)NC(=O)[C@@H]1CN(Cc2ccc3c(c2)OCO3)C[C@H]2OCC[C@H]21 | 26.5%
O=C(c1cc(C2CC2)on1)N1CCCC(n2cccn2)C1 (stereo not drawn) | 27.65%
CCC(=O)N1CCN(C(=O)CCn2cc(Cl)cn2)[C@H]2CS(=O)(=O)C[C@H]21 | 35.8%
c1ccc(C2CCN(c3ncnc4c3CCNC4)CC2)cc1 | 83%
CC(CS(C)(=O)=O)NC(=O)N1CC2(CCCC2)c2ccccc21 (stereo not drawn) | -16.1%
O=c1ccc2c(n1CC1CCOCC1)CCN(Cc1ccoc1)CC2 | 5.41%
CN(CCCOc1ccc(F)cc1)Cc1nc2c(cnn2C)c(=O)[nH]1 | 39.2%
Cc1nn(-c2ccccn2)c2c1C(c1cnn(C)c1)SCC(=O)N2 (stereo not drawn) | 41.5%
Oc1cc(C2CCNCC2)nc(-c2ccsc2)n1 | -33.6%
CN(Cc1cnn(-c2ccccc2)n1)CC1CCCN1c1cccnn1 (stereo not drawn) | 58.3%
CSc1ccccc1C(=O)N1CCOC(CCN(C)C)C1 (stereo not drawn) | 12.1%

Structure (SMILES) | INHIBITION
Cc1ccc(C(=O)NCC(c2cnn(C)c2)N(C)C)c(O)c1 (stereo not drawn) | 1.19%
CC(C)(C)S(=O)(=O)c1ccc(N2CCC(n3cccn3)CC2)cn1 | -8.66%
Cc1cnc(-c2nc(NC3CCCC3)ncc2-c2onc(C)c2C)cn1 | -29.8%
COCCC1(C(=O)O)CCCN(C(=O)c2cnc3c(c2)CCCC3)C1 (stereo not drawn) | 47.1%
CCC1=N[C@@]2(CC[C@@H]3CN(C(=O)NCc4ccccc4C)C[C@@H]32)C(=O)N1 | 70.7%
CC(=O)N1CCC(c2cccc(Oc3ccccc3)n2)CC1 | 9.98%
CCc1cnc(CN(C)C2CCN(CC(=O)Nc3cc(C)on3)C2)o1 (stereo not drawn) | -32%
COC1CCC[C@@H]2CN(Cc3csc(C)n3)C[C@H]12 (stereo partly drawn) | 40.3%
Cc1ccc(C(=O)N2C[C@@H](OCc3cccnc3)[C@H]3OCCC[C@@H]32)o1 | 35.4%
CNCCc1nc2cc(F)ccc2[nH]1 | -2.37%
CC(C)n1nc(CNc2ncccn2)c2c1CN(C1CCOCC1)CC2 | -18.2%
O=C(c1cnccn1)N1CCC2(CC1)CC(Oc1ccccc1)CO2 (stereo not drawn) | 41.3%
O[C@H]1Cc2ccccc2[C@H]1Nc1ncccc1C(F)(F)F | 56.3%
O=C(c1sccc1C1CC1)N1CCN(CC(F)(F)F)CC1 | 27.6%
CN1C[C@H](O)[C@]2(CCN(Cc3ccc(OC(F)(F)F)cc3)C2)S1(=O)=O | 26%
OC(CNCCc1nnc2ccccn12)c1ccc(F)c(F)c1 (stereo not drawn) | -55.3%
CN(CCc1cnn(C)c1)C(=O)CN1C(=O)OC[C@@H]1c1ccccc1 | 50.8%
CC(=O)N[C@@H]1CN(C2CCN(c3cccc(Cl)c3)CC2)C[C@H]1C(C)C | 30.8%
CN(Cc1ccc(CCC(C)(C)O)cc1)Cc1cccnc1 | 57.1%
CCOC(=O)N1[C@@H](c2ccco2)[C@@H](C(=O)O)C[C@]12CCCCNC2=O | -8.8%
Nc1nccnc1C1CN(C(=O)c2ccnnc2)CCO1 (stereo not drawn) | 26.8%
